The whole screen tested about 68,000 compounds, of which about 2,700 (4%) showed an effect of 50% or more. The full list was thinned out, with strong results kept by preference.

The test system of this test is Plasmodium berghei. Kind of test: Screen against P. berghei liver stage (PbLuc), transformed with Luciferase, at 2uM. It counts as functional, HepG2. To be noted: tested at 2 uM.
In the case of `COc1cccc(CN2C[C@@H]3COC[C@]3(COCc3ccccn3)C2)c1`, the INHIBITION was 17.35%.
On to `CN(Cc1nc2ccccc2c(=O)[nH]1)C1CC(=O)N(C2CC2)C1=O` (centres undefined), for which the INHIBITION came to -68.81%.
Next, `O=C1NCCN(CC2CC2)C12CCN(Cc1ccco1)CC2`: 61.9%; `O=C(CCCc1nc(-c2ccccc2)no1)N1CCN(CCO)CC1`: 41.76%.
Under `CC(C)c1cc(NC2CCCN(C(=O)c3cccs3)C2)ncn1` (centres undefined) stands -13.8%; under `Cc1ccc(CNCC2CCCn3ccnc32)s1` (centres undefined), 14.82%; under `c1ccc(-c2cc(CN3C[C@H]4CC[C@@H](C3)N(CC3CCC3)C4)on2)cc1`, 34.16%.
As to `CN(c1ccc(F)cc1)S(=O)(=O)c1cc2c(c(C(=O)O)c1)OCCO2`, the INHIBITION is 26.75%.
Take `Cc1cccc(CN2C(=O)C[C@H]3[C@@H]2CCN3Cc2nccs2)n1`: the INHIBITION was 31.5%.
Under `Cc1cc(C(C)NC(=O)c2ccc(O)nc2)c(C)o1` (centres undefined) stands 56.96%; under `c1ccc2oc(N3CCn4c(nnc4C4CC4)C3)nc2c1`, -45.42%.
Next, `Cn1ccnc1CN(Cc1cccnc1)CC1CCCO1` (centres undefined): 41.82%; `COc1ccc(OC)c(-n2nnnc2SCC2CCCCO2)c1` (centres undefined): -10.78%; `c1cc(-c2c[nH]c([C@@H]3COCCN3C3CCOCC3)n2)ccn1`: 30.63%.
Next, `O=C(c1ccc2ccccc2c1)C1CCCN(C(=O)Cn2cncn2)C1` (centres undefined): 25.9%.
As for `O=C(CN1CCN(c2ncnc3cccc(F)c23)CC1)N1CCCC1`, the INHIBITION was -11.35%.
Regarding `Cc1ncsc1CN1Cc2cnn(C)c2C(COCC2CC2)C1` (centres undefined), the INHIBITION came to 50.17%.
Next, `Cc1ccc(CN2CC[C@H]3CO[C@H](CN(C)Cc4ccco4)[C@H]3C2)s1`: 59.03%; `NC(=O)C(NC1CCN(Cc2ccc(F)cc2)CC1)c1ccccc1` (centres undefined): -15.03%; `CCN1CC(C(=O)NCc2ccccc2-n2cccn2)CC1=O` (centres undefined): 24.91%.
Under `CC(CNC(=O)c1nnn(-c2ccccc2)c1C(F)(F)F)N(C)C` (centres undefined) stands -10.14%; under `Cn1ncc(C(=O)O)c1C(=O)Nc1nc2ccc(Br)cc2s1`, 3.27%.
Next, `CS(=O)(=O)c1ccc(O[C@H]2COCCN(Cc3ccncc3)C2)cc1`: 50.91%; `CCc1nc(CN2CCCN(C(=O)C3CCOC3)CC2)cs1` (centres undefined): 56.03%.
Turning to `COc1ccc(C(C)NC(=O)Nc2nnc(C)s2)c(OC)c1` (centres undefined), the INHIBITION was found to be 58.69%.
In the case of `COCC(=O)N1CCN(C(=O)CCc2ccsc2)CC1`, the INHIBITION was 67.28%.
Next, `CCc1c(C)nn(CC(=O)NC(C)c2n[nH]c(C)n2)c1C` (centres undefined): 40.15%.
`CCOC(=O)c1cnn(C2CCN(C(=O)CC(C)(C)C)CC2)c1N`: the INHIBITION worked out at -40.25%.
Under `CC(C)c1ncc(CN2C[C@@H](CN3CCC(O)CC3)[C@@H](CO)C2)cn1` stands -142.15%.
For the compound `Cc1noc(C2CCN(Cn3cc(Cl)cn3)CC2)n1`, the INHIBITION came to -16.03%.
Under `Cc1cc2c(cc1Cl)C=CC1(CCN(C(=O)N3CCOCC3)CC1)O2` stands 57.47%; under `COCc1nn(CC2CC2)c2c1CN(Cc1ccco1)CC2`, 38.09%; under `COC[C@@H]1CC[C@H]2[C@H](CCN2S(=O)(=O)c2cccc(F)c2)O1`, 9.46%.
Next, `Cc1cc(C[S+]([O-])CC(=O)NCC(C)C)no1` (centres undefined): -10.66%.
Under `Cc1noc(C)c1-c1cncc(C2CCCN2Cc2cc[nH]n2)n1` (centres undefined) stands 46.98%; under `CC(Cn1cncn1)NCc1nncn1C1CCCCC1` (centres undefined), -28.93%; under `CC(O)CN1CCN(C(=O)c2cnc(OC(C)C)c(Cl)c2)CC1` (centres undefined), 19.59%.
Regarding `O=C(NCc1cccs1)[C@H]1CC[C@@H]2[C@@H](CCN2c2ncccn2)O1`, the INHIBITION was -23.39%.
Under `CSCc1noc(CN2CC(Cc3ccccc3)CC2=O)n1` (centres undefined) stands 6.75%; under `CN(CCc1ccncc1)C1CCCN(Cc2noc(C3CC3)n2)C1` (centres undefined), 22.34%; under `CNC(=O)[C@@H](c1ccccc1OC)N1CCC[C@H]1C(=O)N1CC[C@@H](O)C1`, 50.91%.
Under `O=C(CC1C=CCC1)N1CCc2ncnc(NCc3ccon3)c2CC1` (centres undefined) stands 42.26%.
Under `COc1ccnc(N2CCN(C(=O)CN3CCOCC3)CC2)n1` stands -19.35%.
`COCCN1CC(Nc2nc(C(C)C)nc3c2cnn3C)CC1=O` (centres undefined): the INHIBITION is 57.34%.
On to `Cc1cc(C(=O)NCCC(=O)N2CCCc3ccccc32)no1`, for which the INHIBITION was determined as 12.39%.
Next, `CCC1CN(C(=O)c2cccc(O)c2)CCC(=O)N1Cc1ccccc1` (centres undefined): -0.23%; `CS(=O)(=O)CCCC(=O)Nc1cc(Cl)c(Cl)cn1`: 59.08%; `O=C(CN1CCN(c2ccnc3c(F)ccc(F)c23)CC1)N1CCCC1`: 3.01%.
In the case of `Cc1ccc(N2CCCC(N(C)Cc3cc(C)no3)C2)nn1` (centres undefined), the INHIBITION is 75.47%.
Next, `Cc1nccnc1N1C[C@H]2CN(C3CCOCC3)C[C@@]2(C(=O)O)C1`: 8.93%; `Cc1cccc(-c2nc(C)nn2CC(=O)NC(C)C)c1`: -15.28%; `COc1ccc(C2=Nn3c(CN)nnc3-c3ccccc3C2)cc1`: 42.64%.
As to `Cc1n[nH]c(C)c1C1COCCN1C(=O)Cc1cccc(F)c1` (centres undefined), the INHIBITION is given as 13.24%.
Next, `CS(=O)(=O)NCC1CCCN(c2ccc(C#N)cn2)C1` (centres undefined): -0.3%; `CCn1ccc2ccnc(CC3CN(C(=O)Cn4ccnc4C)C3)c21`: 2.78%.
Under `CCOC(=O)c1coc(N2CCN(Cc3ccc(C)cc3)C(=O)C2)n1` stands 33.9%.
Under `O=C(O)c1nnn(Cc2cccc(C(F)(F)F)c2)c1-c1ccccn1` stands 55.25%; under `CC(C)C(=O)N1CCC2(CCCN(CCOc3ccccc3)C2)C1` (centres undefined), 21.89%.
For `Cc1oc(-c2ccsc2)nc1CN1CCCC(c2ccnn2C)C1` (centres undefined), the INHIBITION is recorded as 13.88%.
Under `COCCN(Cc1nccs1)C(=O)c1c(C)cc(C)[nH]c1=O` stands -1.63%.
Under `Cc1ccc(C(N)c2cccc(S(C)(=O)=O)c2)cc1` (centres undefined) stands 54.92%.
Under `Cc1cccc(CC(=O)N2CCOCC2c2c(C)n[nH]c2C)c1` (centres undefined) stands 37.57%; under `CN(C(=O)CCNC(=O)C1COc2ccccc21)c1ccccc1` (centres undefined), -0.3%.
On to `CC(=O)N1CCCC1c1cc(N2CCN(CC3CC3)CC2)cc(C)n1` (centres undefined), for which the INHIBITION is 6.89%.
Next, `O=C(c1ccc(S(=O)(=O)NC2CCC2)cc1)N1CC[C@H]2CNC[C@H]21`: -13.8%; `O[C@@H]1CN(Cc2cnccn2)C[C@H]1Oc1ccccc1`: 26.14%; `COc1c(CNC2CCCc3ccccc32)c(C)nn1C` (centres undefined): 11.28%.
Next, `Cc1cc(N2CCCC2c2nnc3n2CCCCC3)nc(N)n1` (centres undefined): 38.89%.
Under `CCCC1(CO)CCCN(C(=O)CNC(C)=O)C1` (centres undefined) stands 15.27%; under `CCC(=O)N1CCCC1c1nccnc1Nc1nc(C)cc(C)n1` (centres undefined), 44.72%; under `O=C(CCCC(=O)NCc1cccc(Br)c1)NCCN1CCCC1`, -32.11%.
As to `CC1(C)COCCN1C(=O)CCc1nc(-c2ccccn2)no1`, the INHIBITION came to -4.89%.
Turning to `COCCNc1nc(NCCc2ccccc2)nc2nccnc12`, the INHIBITION was -20.55%.
Under `Nc1nc2c(c(N3CCCC(OCc4ccccn4)C3)n1)CCNCC2` (centres undefined) stands -24.7%; under `CC1CCN(CCCNC(=O)C2CCCCC2)CC1`, 1.41%; under `c1ncc(-c2cn(CCSc3cnn[nH]3)nn2)cn1`, 70.58%.
`Nc1cc2c(nn1)CCN(C(=O)c1csc(-c3ccccc3)n1)C2`: the INHIBITION is given as 29.13%.
Next, `CCCc1nnc(NC2CCN(C3CCOCC3)CC2)o1`: 45.66%.
Under `COc1ccc(OC)c(CN2CCN(Cc3cscn3)CC2)c1` stands 1.3%; under `CCC[C@H]1CN(CCOC)C[C@@H]1NC(=O)Cn1cc(C)cn1`, -17.99%; under `O=C(CC1CCCCC1)N1CCOCC1CO` (centres undefined), 18.81%.
Under `CN(C)S(=O)(=O)N1CC[C@]2(O)CCN(c3cc(C#N)ccn3)C[C@@H]2C1` stands 57.68%; under `CCn1nnc2c1C(COCCN(C)C)CN(S(C)(=O)=O)C2` (centres undefined), 34.19%; under `CCOc1ccc(Cl)c(C(=O)NCc2ccc(C(=O)NC)cc2)n1`, 23.92%.
As to `O=C(NCCCn1ccnc1)N1CCCC1c1ccncc1` (centres undefined), the INHIBITION was -1.27%.
Turning to `N#Cc1ccc(SCCCO)c(F)c1`, the INHIBITION is reported as -22.89%.
In the case of `Cc1ccccc1CN1CCC2(CC1)CN(S(=O)(=O)c1ccccc1)C2`, the INHIBITION was 43.51%.
Under `CC(=O)Nc1ccc2nc(-c3nccn3C[C@@H]3CCCO3)ccc2c1` stands 25.13%; under `Cc1c(Cl)c(C(=O)N2CC(c3cccnc3)C2)nn1C`, 7.62%; under `CC(=O)N1CCC(C(=O)c2cc(C)cnc2N)CC1`, 27.16%.
Under `O=C(CS(=O)(=O)Cc1ccccc1)NCc1ccccc1F` stands 50.59%; under `CCOc1ccccc1C(=O)N(C)C(C)c1ccc(S(C)(=O)=O)cc1` (centres undefined), 91.01%.
Under `CCC(CC)c1cc(CNC(=O)N2CCOC(C)C2)on1` (centres undefined) stands -40.76%.
Consider `Cn1cc(C(=O)CC2CCCN2C(=O)c2cncc3ccccc23)cn1` (centres undefined), for which the INHIBITION amounted to 11.1%.
Under `COc1c(Br)c(C(=O)NC2CCCC2)nn1C` stands 32.75%.
Under `CCN(Cc1cccc(C(=O)Nc2c(C)cnn2C)c1)[C@H]1COC[C@@H]1O` stands 20.36%; under `Cc1nc(-c2cnn(C)c2)sc1C(=O)NCc1cccc(CN(C)C)c1`, -6.4%; under `COc1ccc([C@@H]2CN(C(=O)CS(C)(=O)=O)C[C@H]2NC(C)=O)cc1`, 1.85%.
Next, `CN(Cc1ccc([S+](C)[O-])cc1)c1ccc(C(F)(F)F)cn1` (centres undefined): 48.21%.
For `CC(C)(CO)CCCNC(=O)NC1(C)Cc2ccccc2C1`, the INHIBITION came out at 29.87%.
In the case of `CC(C)(C)c1nc(CN2CCC(N3CCCCC3)CC2)no1`, the INHIBITION is listed as 40.47%.
Next, `COc1ccc(NC(C)c2ccc(C#N)cc2)cc1N1CCCC1=O` (centres undefined): -50.8%; `Cc1cnn(CC2CN(CCCc3nc4ccccc4o3)CCO2)c1` (centres undefined): 5.14%.
Next, `CCc1cccnc1NCc1cnc(N2CCOCC2)nc1`: -20.29%.

(Values after ChEMBL document CHEMBL4513216, “Probing the Open Global Health Chemical Diversity Library for Multistage-Active Starting Points for Next-Generation Antimalarials” (ACS Infect Dis, 2020).)
